Results as given in PubChem BioAssay AID651791 (National Center for Advancing Translational Sciences (NCATS), 2012).
Inconclusive results are not listed. Calls of active or inactive are those of the source. Calls follow the shape of the dose curve; as a rule, active = well fitted inhibition curve with a large enough effect; inconclusive = small, poorly fitted or top-dose-only effect; inactive = no such curve, though single readings can be large or run the other way.

experiment: InCell qHTS Assay for Inhibitors of the mTORC1 Signaling Pathway in MEF (Tsc2-/-, p53-/-) Cells: Hit Validation; conditions: phospho-rpS6 immunofluorescence, 24 h; activity change, negative = inhibition: at 38.3 µM (top of the series);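 also: phospho-S6 Ser235/236 signal normalized to propidium iodide cell count per well; nearly all actives have a fitted effect of over 75% in size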
Potency is read from the fitted curve at half-maximal effect.

With `CC1=C(C(=O)Nc2ccc(C)cc2C)C(c2cc(Br)ccc2F)n2ncc(C(=O)Nc3ccc(C)cc3)c2N1` (stereo not drawn) the Potency was 14.7 µM (active).
With `C=CCc1c(C)nc2nc(SCC(=O)Nc3ccc(C)c(C)c3)nn2c1C` the Potency was 9.27 µM (active).
With `CCS(=O)(=O)c1ncc(Cl)c(C(=O)N2CCN(c3cccc(Cl)c3)CC2)n1` the Potency was 2.61 µM (active).
With `O=C(NCc1ccccc1)c1nc(S(=O)(=O)Cc2ccccc2)ncc1Cl` the Potency was 5.85 µM (active).
With `CC(C)CS(=O)(=O)c1oc(-c2ccc(F)cc2)nc1S(=O)(=O)c1ccccc1` the Potency was 3.29 µM (active).

`COc1ccc(-c2nnc(SCC(=O)NCc3ccccc3)nc2-c2ccc(OC)c(OC)c2)cc1OC` and `COc1ccc(-c2[nH]nc3nc(-c4cc(OC)c(OC)c(OC)c4)cc(C(=O)O)c23)cc1` are the same in activity change, negative = inhibition: -100% for the first, -100% for the second.

`Cc1cccc(-n2cnc3cc(C(=O)NC4CCCCCC4)ccc32)c1` and `CCC1=Nc2cc(C(=O)NC3CCCC3)ccc2Sc2ccc(Br)cc21` are the same in activity change, negative = inhibition: -100% for the first, -100% for the second.

`CCc1ccc(S(=O)(=O)N(C(=O)c2ccncc2)c2ccc3oc(C)c(C(=O)OC)c3c2)cc1` and `Cc1ccc(S(=O)(=O)Nc2ccc3c(c2)c(C(=O)OC(C)C)c(C)n3S(=O)(=O)c2ccc(C)cc2)cc1` are the same in activity change, negative = inhibition: -100% for the first, -100% for the second.

`Cc1cccc(Nc2ncc(NC(=O)c3cccc(F)c3)c(Nc3cccc(C)c3)n2)c1` and `Cc1cccc(Nc2nnc(-c3ccc(C)c(S(=O)(=O)N4CCN(C)CC4)c3)c3ccccc23)c1` are the same in activity change, negative = inhibition: -100% for the first, -100% for the second.

`Cc1cccc(CN2CCc3nc(N4CCN(c5ccccn5)CC4)ncc3C2)c1` and `CCCCOCc1cc(CN2CCN(c3cccc(Cl)c3)CC2)c(O)c2ncccc12` are the same in activity change, negative = inhibition: -100% for the first, -100% for the second.

`COc1ccc(NC(=O)c2c(NC(=O)COc3ccccc3)sc3c2CCC(C)C3)cc1` (stereo not drawn) and `COc1ccc(NC(=O)c2ccco2)cc1NC(=O)COc1ccccc1Cl` are the same in activity change, negative = inhibition: -100% for the first, -100% for the second.

`CCOC(=O)c1cnc2ccc(C)cc2c1Nc1ccc(N(CC)CC)cc1` and `CCC1CCc2nc3sc(C(=O)Nc4ccc(C)cc4)c(N)c3cc2C1` (stereo not drawn) are the same in activity change, negative = inhibition: -100% for the first, -100% for the second.

`COc1cc(O)ccc1-c1nc2ccc(Br)cn2c1Nc1ccccc1C` and `Cc1ccccc1Oc1nc2ccccn2c(=O)c1/C=C(\C#N)c1nc2ccccc2[nH]1` are the same in activity change, negative = inhibition: -100% for the first, -100% for the second.

`COc1ccc(C)cc1NC(=O)CSc1ccc(-c2ccccn2)nn1` and `COC(=O)c1ccccc1NC(=O)CSc1n[nH]c(CC(C)C)n1` are the same in activity change, negative = inhibition: -100% for the first, -100% for the second.

First: Cc1cc(-c2ccc(S(=O)(=O)Nc3cccc(C)c3C)s2)on1
Second: Cc1ccc([C@H]2Nc3ccc(S(=O)(=O)Nc4cccc(Cl)c4C)cc3[C@H]3C=CC[C@H]32)cc1
The activity change, negative = inhibition of the first is higher: -21.8% for the first, -100% for the second.

Going from `Cc1cccc(Cn2cc(C(=O)Nc3ccc(F)c(C(F)(F)F)c3)ccc2=O)c1` to `COc1ccc(Cl)cc1S(=O)(=O)NCc1ccc2c(c1)CCN2C(=O)c1cccc(C)c1`, the activity change, negative = inhibition rises from -100% to -8.71%.

`COc1ccc(Cn2c(C(=O)O)c(CNCc3ccccc3F)c3ccc(OC)cc32)cc1` and `COc1cccc(-c2nc(S(=O)(=O)c3ccc(Cl)cc3)c(NCc3ccccc3)o2)c1` are the same in activity change, negative = inhibition: -100% for the first, -100% for the second.

`COc1ccc(N2CCN(C(=O)C3CCN(Cc4nc(-c5ccc(Cl)cc5)oc4C)CC3)CC2)cc1` and `CC1CCCN(CCCNC(=O)c2ccc3c(c2)N(Cc2ccc(Cl)cc2)C(=O)c2ccccc2S3(=O)=O)C1` (stereo not drawn) are the same in activity change, negative = inhibition: -100% for the first, -100% for the second.

`CCCN(c1ccccc1CC)S(=O)(=O)c1ccc2c(c1)CC(C)N2C(=O)C1CC1` (stereo not drawn) and `CC(C)Cc1ccc(S(=O)(=O)N2CCC(c3ccncc3)CC2)cc1` are the same in activity change, negative = inhibition: -100% for the first, -100% for the second.

`COc1ccc(N2CC(c3nc(-c4cc(OC)c(OC)c(OC)c4)no3)CC2=O)cc1Cl` (stereo not drawn) and `COc1ccc(Nc2cc(C)nc(-n3nc(C)cc3C)n2)cc1Cl` are the same in activity change, negative = inhibition: -100% for the first, -100% for the second.

First: Cc1cccc(NC(=O)c2sc3nc4c(cc3c2N)CCCCCC4)c1C
Second: CCC1=Nc2cc(C(=O)NC3CCCC3)ccc2Sc2ccc(Cl)cc21
The activity change, negative = inhibition of the first is higher: -11% for the first, -100% for the second.

`Cc1cccc(C2C=C(c3ccc(C)c(C)c3)Nc3nnnn32)c1` (stereo not drawn) showed an activity change, negative = inhibition of -17.1%.
